# Results: the supplement of paper PMC3334620
# Whole data set: some 33,000 sequences, median “E-score (-0.5 to 0.5)” near -0.015, cut for the highest 2% near 0.3. Shown is part of a subset that was picked to be rich in the highest values.
# Biological target: T1, Abf1 (UniProt P14164)
# T1 sequence: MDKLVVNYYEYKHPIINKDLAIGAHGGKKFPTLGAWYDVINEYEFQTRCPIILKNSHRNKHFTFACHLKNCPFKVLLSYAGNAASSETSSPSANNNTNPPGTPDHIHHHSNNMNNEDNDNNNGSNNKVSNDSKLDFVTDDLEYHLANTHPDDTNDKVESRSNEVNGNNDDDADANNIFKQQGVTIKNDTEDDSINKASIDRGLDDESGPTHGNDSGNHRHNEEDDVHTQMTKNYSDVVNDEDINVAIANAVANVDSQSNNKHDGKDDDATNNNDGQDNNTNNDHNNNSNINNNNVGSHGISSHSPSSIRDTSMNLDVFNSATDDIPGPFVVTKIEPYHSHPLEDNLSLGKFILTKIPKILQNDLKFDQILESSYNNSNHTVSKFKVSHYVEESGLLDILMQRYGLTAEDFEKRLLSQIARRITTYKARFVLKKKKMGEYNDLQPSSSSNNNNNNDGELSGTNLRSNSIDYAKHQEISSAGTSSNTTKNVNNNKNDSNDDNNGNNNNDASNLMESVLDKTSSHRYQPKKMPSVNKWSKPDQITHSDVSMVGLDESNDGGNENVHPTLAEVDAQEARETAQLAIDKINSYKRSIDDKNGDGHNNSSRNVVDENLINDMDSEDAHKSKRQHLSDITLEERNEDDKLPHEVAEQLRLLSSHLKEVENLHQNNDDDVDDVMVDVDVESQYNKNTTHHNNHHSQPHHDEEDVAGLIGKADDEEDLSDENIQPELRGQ
# Test: PBM E-score (8-mer binding enrichment) (E-score (-0.5 to 0.5)); higher = stronger / more preferred TF binding
# Conditions: protein concentration: 200 nM; construct: GST-full length
# Experimental: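 Universal 'all 10-mer' protein binding microarrays (Agilent AMADID 015681) probed with GST-tagged S. cerevisiae TFs (full-length or DBD) made by in vitro transcription/translation (PURExpress), about 100-200 nM. Bound TF was detected with fluorescent anti-GST. Each ungapped 8-mer (which stands for itself and its reverse complement) is scored by the PBM enrichment score (E-score), a modified Wilcoxon-Mann-Whitney statistic from -0.5 to +0.5, computed with the Universal PBM Analysis Suite. Scale: above 0.35 generally sequence-specific binding.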
row,Sequence,PBM E-score
1,AAAACGAC,0.323
2,GATTATCA,0.302
3,AAGTGCCA,-0.105
4,AAATCAAT,0.142
5,AGAATCCG,-0.0715
6,AGACGTGA,0.227
7,CCAGAGGG,-0.267
8,GATGATCA,0.329
9,GTCTCAAA,0.161
10,CTATAATA,-0.0104
11,AGTGATAC,0.385
12,TAGCGATA,0.347
13,CAAATCAC,0.19
14,AACGACGT,0.19
15,CAGACCTC,0.00051
16,ATGGCTAA,-0.0715
17,AAGGCTTA,-0.214
18,GTTCCGGA,-0.0188
19,ACGATAGG,0.233
20,CGAAAGGA,0.191
21,AGTGACGG,0.1
22,CATGCCGG,-0.00463
23,AAGGATGC,-0.213
24,GTCCTCAC,0.0512
25,ATCATAAG,0.105

row,Sequence,PBM E-score
1,AGGTGATA,0.357
2,TGTTCGAA,-0.0208
3,AGCGTATG,-0.154
4,AGTGATCC,0.189
5,AAACAACG,0.0689
6,TTAGCCAA,-0.00286
7,ATTGCGTG,-0.126
8,ACGACCGC,0.041
9,ACCTCACC,-0.0217
10,ATCGCTAA,0.28
11,TGGTATAA,0.0711
12,ACGATCGC,0.265
13,ACGGAGGG,0.0212
14,CTCACTAC,0.203
15,AACATCAT,0.309
16,CTGACTCC,-0.131
17,CAGAAACA,-0.0715
18,ACCTGGCC,-0.0752
19,GATGATAA,0.36
20,CAACCGAG,-0.0944
21,CCGTCATC,0.128
22,ATAGTGAG,0.069
23,CCGTACGA,0.451
24,ATTCGTAC,0.408
25,CGTCATCA,0.349

row,Sequence,PBM E-score
1,CTTGTCAC,0.357
2,CGATGACG,0.136
3,GTATAAAC,0.22
4,AAGTGACC,0.252
5,GGAGGAAA,-0.252
6,ATGTGATG,0.0498
7,CGTCGTTA,0.257
8,TACGACAA,0.298
9,AACGAAGA,0.188
10,GGGTGAGA,-0.136
11,TGTACGAA,0.427
12,ACAGGGGG,-0.357
13,AGTGACCG,0.125
14,ATGTGACA,0.288
15,GCGACAGA,-0.0736
16,AGATGACC,0.132
17,AGGGTAAT,0.0413
18,ACATTGAG,-0.169
19,GCAGAACA,-0.122
20,AATACGGT,0.194
21,AGATGGGG,-0.284
22,AGTATATC,0.0567
23,AGCTGCTC,-0.148
24,TTCACGAA,0.267
25,TGCCTCAA,-0.124

row,Sequence,PBM E-score
1,CGCTCACA,-0.0723
2,AACACTAC,-0.0369
3,GATCACAC,0.118
4,CTACGAAG,0.215
5,ATTTATAA,0.176
6,CGACGAAA,0.363
7,GACGATGC,0.231
8,ACACTCGA,-0.0221
9,AGATATCT,0.158
10,TCGTGAAA,0.205
11,AGGCGTTC,-0.191
12,CGTGTCAC,0.327
13,ACGGCAAT,0.277
14,TCGTACGA,0.455
15,CTTCTTTA,0.12
16,CGTACAGA,0.308
17,AGAATTTG,-0.0116
18,CACCACGA,0.202
19,GGCCGTAC,0.367
20,AGGGGTAT,-0.179
21,GTACGACA,0.36
22,CGAAGCCG,-0.0718
23,TAATACGA,0.337
24,ACGTACTA,0.188
25,TAACGAAA,0.243

row,Sequence,PBM E-score
1,ATGTAGGG,-0.256
2,CGAAGGGC,-0.116
3,CGTACGCC,0.155
4,GAGATCTA,-0.121
5,TACGAATA,0.25
6,CGACATTC,0.0424
7,CGACATCG,0.301
8,CTGTACAA,0.109
9,ACTCGGAG,-0.00102
10,TTTGCAAA,0.0778
11,AGCTACAA,-0.101
12,CCCCATGA,-0.167
13,ATAGTGAA,0.0719
14,GCCACTAA,-0.149
15,ACGCTGAT,0.0221
16,CCCTCGGA,0.00175
17,GTACGGTA,0.197
18,CACGTCAC,0.368
19,AGCCGTAC,0.238
20,AGTAGTTG,0.067
21,CACGGTGC,0.0971
22,AGAGTGGC,-0.251
23,AATGATCA,0.347
24,AAAATCAG,0.193
25,CACACGAA,0.341

row,Sequence,PBM E-score
1,CGTATCAC,0.281
2,CTTGGGGC,-0.247
3,AAGTGATA,0.39
4,CAAATCGC,-0.0589
5,ACAGTGAT,0.294
6,AATGATCG,0.232
7,GTGATGTA,0.399
8,AGATATCG,0.11
9,CGCATCAA,0.081
10,CGGTGACA,0.399
11,CACAAAGA,0.0323
12,ATCTTATG,0.0695
13,ACAGTGTC,-0.155
14,TACTAATA,0.0826
15,CACGAAGA,0.316
16,CTCGTGCA,0.124
17,AGCCTGAG,-0.27
18,CTGGTTGC,-0.0319
19,CCGTAGAA,0.298
20,GATCACCC,0.261
21,ATTCCGAA,0.0789
22,CATTATCG,0.0198
23,CTCGTATA,0.241
24,ACATCTGA,-0.0545
25,AATGAAGT,-0.0259

row,Sequence,PBM E-score
1,AGGCGGTC,-0.166
2,GCAATGAC,0.245
3,CTACCTTC,0.0107
4,TCACACGA,0.297
5,ATGGAGAA,-0.0924
6,CAGGCTGA,-0.188
7,TCGGACGA,0.325
8,CGGAGTCA,-0.111
9,ATTTATTG,0.0665
10,ACGAACGT,0.289
11,AATTCTGT,-0.144
12,GTGACAAA,0.412
13,GCATATCA,0.319
14,GTCACGAA,0.402
15,ATCGCGAA,0.199
16,CGTCTTTA,0.301
17,CAGTAATG,-0.0287
18,TGTACCAA,0.0776
19,GATCGTAC,0.151
20,GCACGCAC,0.0219
21,AATTCCGT,0.115
22,CATAGCAG,-0.126
23,CTGGATGA,0.0651
24,AAAGAGGA,-0.237
25,AGAATGAT,0.33
